Where a name gives a salt, the structure may show the parent alone. ± gives the standard deviation of the averaged measurements. The full ranking holds about 1,900 compounds; the median of “normalised cell viability (NPI; 0 = phenylarsine oxide control, 1 = DMSO control)” is about 1, and the lowest 2% start at about 0.039. The sample holds the lowest values, similar compounds and a random draw of the others, so the mix is not that of the screen.
Tested on: NCI-H1944
Experiment: normalised cell viability (NPI; 0 = phenylarsine oxide control, 1 = DMSO control) (fraction of DMSO control); NCI-H1944 is a non-small cell lung cancer line; higher = more viable cells (less compound toxicity)
Conditions: 6 days
[1] = glucocorticoid arm: hydrocortisone 2.75 uM co-treatment, compound 1 µM
[2] = glucocorticoid arm: hydrocortisone 2.75 uM co-treatment, compound 5 µM
[3] = glucocorticoid arm: hydrocortisone 2.75 uM pre-treated 2 days and continued, compound 1 µM
[4] = glucocorticoid arm: hydrocortisone 2.75 uM pre-treated 2 days and continued, compound 5 µM
[5] = glucocorticoid arm: vehicle, compound 1 µM
[6] = glucocorticoid arm: vehicle, compound 5 µM
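Also: CTB read-out in 384-well plates, triplicate wells, NPI normalised per plate against 1 µM phenylarsine oxide (0) and 0.1% DMSO (1) controls.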

Row | SMILES | normalised cell viability [1] | normalised cell viability [2] | normalised cell viability [3] | normalised cell viability [4] | normalised cell viability [5] | normalised cell viability [6]
1 | CO[C@@]12[C@H](COC(N)=O)C3=C(C(=O)C(C)=C(N)C3=O)N1C[C@@H]1N[C@@H]12 [Mitomycin; Mitomycin C] | 1 ± 0.013 | 0.00117 ± 0.0012 | 1.017 ± 0.0058 | 0.0028 ± 0.00069 | 0.9803 ± 0.0055 | 0.000408 ± 0.00038
2 | O=C1c2c(O)ccc(O)c2C(=O)c2c(NCCNCCO)ccc(NCCNCCO)c21 [Mitoxantrone dihydrochloride] | 0.00888 ± 0.0019 | 0.00352 ± 0.00052 | 0.145 ± 0.013 | 0.155 ± 0.0095 | 0.00324 ± 0.00091 | 0.00617 ± 0.003
3 | O=C1c2ccccc2C(=O)c2c(NCCc3ccc(O)cc3)ccc(NCCc3ccc(O)cc3)c21 | 1.01 ± 0.012 | 1.02 ± 0.038 | 1.01 ± 0.012 | 1.012 ± 0.0075 | 1.01 ± 0.0063 | 1.022 ± 0.0098
4 | O=C1c2c(O)ccc(O)c2C(=O)c2c(NCCNCCO)ccc(NCCNCCO)c21 [Mitoxantrone; Mitoxantrone dihydrochloride] | 0.181 ± 0.0045 | 0.00493 ± 0.00072 | 0.65 ± 0.012 | 0.0166 ± 0.0015 | 0.0328 ± 0.004 | 0.00403 ± 0.00087
5 | O=C(NCc1cccc(O)c1)Nc1nc(-c2ccncc2)cs1 | 0.994 ± 0.01 | 0.978 ± 0.021 | 1.01 ± 0.014 | 0.971 ± 0.035 | 0.984 ± 0.0069 | 0.816 ± 0.054
6 | C=C/C(C)=C/[C@@]1(C)SC(=O)C(C)=C1O [Thiolactomycin] | 0.992 ± 0.0056 | 0.961 ± 0.021 | 1 ± 0.026 | 0.848 ± 0.23 | 0.9883 ± 0.0015 | 0.998 ± 0.012
7 | C=CCN1CCc2c(cc(O)c(O)c2Cl)C(c2ccccc2)C1 (racemic) [(±)-Chloro-APB hydrobromide] | 0.9917 ± 0.0072 | 1.02 ± 0.01 | 0.989 ± 0.0061 | 1 ± 0.011 | 0.9943 ± 0.0021 | 0.99467 ± 0.00058
8 | N#C/C(=C\c1ccc(-c2cc(Cl)ccc2Cl)o1)C(=O)Nc1cccc2ncccc12 | 0.971 ± 0.01 | 0.978 ± 0.035 | 0.984 ± 0.018 | 0.991 ± 0.014 | 0.9887 ± 0.0078 | 0.989 ± 0.012
9 | O=C(/C=C/c1cccc(S(=O)(=O)Nc2ccccc2)c1)NO [Belinostat (PXD101)] | 0.9767 ± 0.0051 | 0.0174 ± 0.0036 | 1.02 | 0.114 ± 0.0036 | 0.575 ± 0.067 | 0.00153 ± 0.00067
10 | COc1cccc(NC(=O)/C=C/c2ccc(Cl)cc2)c1 | 0.953 ± 0.015 | 0.884 ± 0.026 | 0.992 ± 0.029 | 0.941 ± 0.023 | 0.9757 ± 0.0093 | 0.9683 ± 0.0067
11 | O=C(/C=C/C#Cc1cccc(NS(=O)(=O)c2ccccc2)c1)NO [Oxamflatin] | 0.974 ± 0.015 | 0.599 ± 0.44 | 0.992 ± 0.019 | 0.901 ± 0.11 | 0.843 ± 0.17 | 0.509 ± 0.54
12 | N[C@H](C(=O)O)[C@H]1C[C@@H]1C(=O)O [(2S,1'S,2'S)-2-(carboxycyclopropyl)glycine] | 0.99 ± 0.0046 | 0.979 ± 0.019 | 0.994 ± 0.0095 | 0.978 ± 0.015 | 0.9847 ± 0.0055 | 0.9883 ± 0.0097
13 | COC(=O)[C@]12CCC(C)(C)C[C@H]1[C@H]1C(=O)C=C3[C@@]4(C)C=C(C#N)C(=O)C(C)(C)[C@@H]4CC[C@@]3(C)[C@]1(C)CC2 [Bardoxolone Methyl] | 0.00114 ± 0.00058 | 1.08 ± 0.01 | 0.00366 ± 0.0014 | 1.1 ± 0.015 | 0.00138 ± 0.00077 | 0.858 ± 0.022
14 | N.N.N.N.N.N.N.N.N.N.N.N.N.N.O.O.[Cl-].[Cl-].[Cl-].[Cl-].[Cl-].[Cl-].[Ru+4].[Ru+5].[Ru+5] [Ruthenium red] | 0.991 ± 0.01 | 0.974 ± 0.021 | 1.01 ± 0.027 | 0.987 ± 0.023 | 0.995 ± 0.0052 | 0.973 ± 0.0087
15 | CC(C)(C)NCC(O)COc1cccc2[nH]c(=O)[nH]c12 (racemic) | 0.9973 ± 0.0023 | 0.974 ± 0.014 | 0.992 ± 0.015 | 0.988 ± 0.0076 | 0.9853 ± 0.0067 | 0.985 ± 0.0053
16 | CC1c2cccc(O)c2C(O)=C2C(=O)C3(O)C(O)=C(C(N)=O)C(=O)C(N(C)C)C3C(O)C21 (centres undefined) [Doxycycline hydrochloride] | 1 | 0.9303 ± 0.0093 | 0.99 ± 0.014 | 0.945 ± 0.018 | 0.9897 ± 0.0067 | 0.9743 ± 0.006
17 | COC(=O)C(C)(N)Cc1ccc(O)cc1 (racemic) [alpha-Methyl-DL-tyrosine methyl ester hydrochloride] | 1.004 ± 0.01 | 1.01 ± 0.034 | 1.01 ± 0.023 | 0.999 ± 0.011 | 0.9943 ± 0.0057 | 1.004 ± 0.0098
18 | Cn1c(=O)c(F)c(Nc2ccc(I)cc2F)c2c(=O)n(C[C@@H](O)CO)cnc21 | 0.641 ± 0.035 | 0.629 ± 0.043 | 0.772 ± 0.028 | 0.757 ± 0.042 | 0.329 ± 0.013 | 0.226 ± 0.025
19 | Cc1cc(C(=O)NOCCO)c(Nc2ccc(I)cc2F)n(C)c1=O | 0.614 ± 0.018 | 0.565 ± 0.035 | 0.66 ± 0.011 | 0.672 ± 0.037 | 0.286 ± 0.014 | 0.279 ± 0.013
20 | CCCNC[C@H](O)COc1ccccc1C(=O)CCc1ccccc1 [(S)-(-)-propafenone hydrochloride] | 0.99967 ± 0.00058 | 0.9747 ± 0.0047 | 1.02 ± 0.026 | 1.02 ± 0.015 | 0.9967 ± 0.0058 | 0.995 ± 0.005
21 | Cc1nc(C#Cc2ccnc(Cl)c2)c(C)n1-c1ccc(OC(F)(F)F)cc1 | 0.993 ± 0.021 | 0.992 ± 0.01 | 0.983 ± 0.015 | 0.9747 ± 0.004 | 1 ± 0.017 | 1 ± 0.014
22 | O=S(=O)(NCCNCC=Cc1ccc(Br)cc1)c1cccc2cnccc12 | 0.985 ± 0.012 | 0.985 ± 0.025 | 1.03 ± 0.01 | 1.007 ± 0.0058 | 1.002 ± 0.0072 | 0.968 ± 0.016
23 | Cc1ccccc1N1CCN(S(=O)(=O)C[C@]23CC[C@H](C[C@@H]2NC(=O)[C@@H](N)CCS(C)(=O)=O)C3(C)C)CC1 [L-368,899 hydrochloride] | 0.99 ± 0.017 | 0.986 ± 0.024 | 0.998 ± 0.013 | 1.01 ± 0.023 | 0.9847 ± 0.0035 | 0.9993 ± 0.0095
24 | COC[C@H](NC(=O)c1cnc(C)s1)C(=O)N[C@@H](COC)C(=O)N[C@@H](Cc1ccccc1)C(=O)[C@@]1(C)CO1 [Oprozomib (ONX 0912)] | 0.208 ± 0.051 | 0.0253 ± 0.0081 | 0.7 ± 0.017 | 0.301 ± 0.021 | 0.0106 ± 0.0015 | 0.00109 ± 0.00065
